Reference: PubChem BioAssay (NCI)
Several values for one entry are separate records, joined by “and”; a condition that tells them apart may be missing. Identical values can stand only once. Compounds without any hit were thinned out: in the full panel of roughly 83,000, 20% have a hit.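 Negative percent growth values reflect cell death: -40 means 40% of the cells present at the start died, and -100 means all died.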 Values without a mark were called inactive. Activity calls are given as the source filed them. How the source made its calls: active means growth percent below 10; inactive means the rest.

System: MDA-MB-468 breast
Experiment: NCI-60 one-dose screen, 48 h (100 = growth as untreated, 0 = no growth, -100 = all killed)
Conditions: 10 µM unless noted

| Compound | growth |
| --- | --- |
| COc1ccc(/C=C(\c2cc(OC)c(OC)c(OC)c2)c2nnc(-c3cccs3)o2)cc1 | 77.7% |
| COc1cccc2cc(N(C)c3nc(C)nc4c3CCC4)ccc12 | 18% |
| COc1cc(OC)cc(-c2ccc(-c3ccc(C(=N)N)s3)s2)c1 | -76.9% (active) |
| COc1ccc2c(c1)oc1c3[nH]c4ccccc4c3c3c(c21)C(=O)N(O)C3=O | -17.7% (active) |
| CCCCCCCCCCCCCC1=NC(C)(C)CN1C(C)C | -61.4% (active) |
| Cn1cc(-c2cc3c(Nc4ccc(CC(=O)Nc5cc(C(C)(C)C)on5)cc4)ncnc3[nH]2)cn1 | -74.3% (active) and -62.1% (active) |
| C#Cc1nc(C2=C(C)C(O)CC2)cs1 (configuration not stated) | -91.7% (active) |
| COCCn1cc(-c2csc(-c3c[nH]c4ccc(Br)cc34)n2)c2cccnc21 | 0.403% (active) |
| C#C[C@]1(O)CC[C@H]2[C@@H]3CC=C4c5sc(-c6ccccn6)nc5CC[C@]4(C)[C@H]3CC[C@@]21C | 89.2% |
| CC(C)(Cl)CCC1=C(Cl)C(=O)c2ccccc2C1=O | -43.5% (active) |
| c1ccc2cc(C[n+]3ccn(CCCCCCCCCCn4cc[n+](Cc5ccc6ccccc6c5)c4)c3)ccc2c1 | -28.3% (active) |
| Nc1nc2ccc3[nH]ncc3c2c2c1CCCC2 | -46.8% (active) |
| O=C1/C(=C/C(Cl)=C/c2ccccc2)SC(=S)N1CCc1ccc(O)cc1 | -36.2% (active) |
| COC(=O)c1c2c(c(C)[n+]([O-])c1C)C(=O)C(NCc1ccc(F)cc1)=CC2=O | -9.79% (active) |
| Cc1ccc(-[n+]2c3cc(N)c(C)cc3nc3cc(C)c(Nc4ccccc4)cc32)cc1 | -86.2% (active) |
| CCCCCCCCCC[N+](C)(C)C | -31.3% (active) |
| O=C(c1ccc(Cl)cc1)C1[C@H](c2ccc(Cl)cc2)[C@@H](c2ccccc2)NC12C(=O)Nc1ccccc12 (some centres not stated) | 50.7% |
| O=[N+]([O-])c1cccc(N=Nc2ccc(O)cc2O)c1 | 69.6% |
| Cc1ccc(Nn2c(SCC(=O)Nc3nc(-c4ccccc4)cs3)nc(C)c2C)cc1 | 17.7% |

| Compound | growth |
| --- | --- |
| O=C1NC(=O)C(CC(=O)n2c(-c3ccccc3)nc3ccccc32)C(=O)N1 | 98.3% |
| O=C(Cn1c(=O)ccn(CCCCCCCCOc2ccc(Br)cc2)c1=O)Nc1ccc(Oc2ccc(Cl)cc2)cc1 | 34.2% |
| CCOC(=O)c1c(CN2CCN(C)CC2)nc2ccc(Cl)cc2c1-c1ccccc1 | 63.7% |
| Cc1ccc(C2=Nc3c(ccc4c(C)c(C)c(=O)oc34)OC2)cc1 | 113% |
| COC(=O)[C@]12CC[C@@H](C)[C@H](C)[C@@H]1C1=CC[C@@H]3[C@@]4(C)C(C=O)=C[C@@](C)(COC(=O)/C=C/c5ccccc5)[C@@H]4[C@H](O)C[C@@]3(C)[C@]1(C)CC2 | 14.9% |
| COc1c(C)cnc(CSc2nc(-c3ccc(C)cc3)cn2-c2ccc(Cl)cc2)c1C | 114% |
| CCN(CC)C(=O)C1CCN(C(=O)c2ccccc2)CC1 | 109% |
| O=C(Cn1cc(CN2CCCCCC2)nn1)Nc1ccc2c(ccn2Cc2ccccc2)c1 | 74.9% |
| CCCCCCCCCCCCCCCCCC1=NCCN1CCNC(C)=O | 114% |
| CCN(CCCOc1ccc2c(Nc3cc(CC(=O)Nc4cccc(F)c4)[nH]n3)ncnc2c1)CCOP(=O)(O)O | 67.6% |
| CCC(C)(c1cc(C(C)(C)C)c(O)c(C(C)(C)C)c1)c1cc(C(C)(C)C)c(O)c(C(C)(C)C)c1 | 112% |
| CC(C)(C)c1ccc(S(=O)(=O)Oc2ccc(NC(=O)C3CCCCC3)cc2)cc1 | 28.2% |
| O=C1N[C@H]2[C@H](CS[C@H]2CCCCC(=O)N(CCP(c2ccccc2)c2ccccc2)CCP(c2ccccc2)c2ccccc2)N1 | 33.8% |
| OCCCCCCNc1ncnc2cc(Cl)ccc12 | 74.1% |
| Oc1ccc(Cl)cc1Sc1cc(Cl)ccc1O | 22% |
| C#CC[C@@H]1C[C@]2(C)[C@H]3CC=C4[C@H]5CC(C)(C)CC[C@]5(C(=O)NCCCCN)CC[C@@]4(C)[C@]3(C)CC[C@H]2C(C)(C)[C@H]1OC(C)=O | -39.7% (active) |
| N#Cc1nc(-c2ccc(F)cc2)oc1S(=O)(=O)N1CCCCC1 | 52.7% |
| CCn1cc(C(=O)O)c(=O)c2cc(F)c(N3CCN(CC(=O)Nc4ccc(S(=O)(=O)Nc5nccc(C)n5)cc4)C(C)C3)c(F)c21 (configuration not stated) | 96.4% |
